# Assay results from PubChem BioAssay (NCATS).
# “And” between values parts separate entries of the source, which are not always exact repeats. Equal entries are not always repeated. Results filed as inconclusive are left out. Entries that show only a call come without a potency. A structure can be active in one record and inactive in another. The source made the active and inactive calls. Unless noted, calls follow the shape of the dose curve; as a rule, active = well fitted curve in the direction sought with a large enough effect; inconclusive = small, poorly fitted or top-dose-only effect, or another doubt; inactive = no such curve, though single readings can be large; an effect the other way counts as inactive or inconclusive.
# Columns and labels:
# [1] = Primary qHTS to identify inhibitors of SARS-CoV-2 cell entry (AID 1645846; calls by dose curve; also: nearly all actives have a fitted effect of over 45% in size; also: potency is read from the fitted curve at half-maximal effect); conditions: SARS-CoV-2 pseudovirus cell entry assay, luminescence; activity change, negative = inhibition: at 57.1 µM (top of the series) unless noted; series mostly up to 57.1 µM
# Outline: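 Inhibition of spike-mediated entry was scored in human ACE2-transfected Expi293F cells. Particles were MLV-pseudotyped with Wuhan-Hu-1 S carrying a 19-aa C-terminal deletion; signal was luciferase after two days, scaled between spike PP and fusion-protein-free PP.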
# [2] = Primary qHTS for inhibitors of nuclear receptor binding SET domain protein 2 (NSD2) in an isogenic RCH-ACV NSD2 p.E1099K mutant (9B) (AID 1645876); conditions: RCH-ACV NSD2 E1099K (9B) viability, CellTiter-Glo, 72 h; series mostly up to 44.9 µM; also: nearly all actives have a fitted effect of over 70% in size; also: potency is read from the fitted curve at half-maximal effect
# [3] = Primary qHTS for inhibitors of nuclear receptor binding SET domain protein 2 (NSD2) in an RCH-ACV wild type WT cells (2C) (AID 1645877); conditions: RCH-ACV (leukaemia line) NSD2 WT (2C) viability, CellTiter-Glo, 72 h; series mostly up to 44.9 µM; also: nearly all actives have a fitted effect of over 70% in size; also: potency is read from the fitted curve at half-maximal effect
# Papain (Carica papaya) = Papain (Carica papaya) (UniProt P00784); assay: Primary qHTS assay for inhibitors of the protease papain (AID 1645873); conditions: papain Z-FR-AMC cleavage, AMC fluorescence; series mostly up to 49.8 µM;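 also: papain turnover of Z-FR-AMC read as the AMC fluorescence gain over 10 min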; also: potency is read from the fitted curve at half-maximal effect
# Chain of Papain (Carica papaya) (P00784 whole entry, looked up): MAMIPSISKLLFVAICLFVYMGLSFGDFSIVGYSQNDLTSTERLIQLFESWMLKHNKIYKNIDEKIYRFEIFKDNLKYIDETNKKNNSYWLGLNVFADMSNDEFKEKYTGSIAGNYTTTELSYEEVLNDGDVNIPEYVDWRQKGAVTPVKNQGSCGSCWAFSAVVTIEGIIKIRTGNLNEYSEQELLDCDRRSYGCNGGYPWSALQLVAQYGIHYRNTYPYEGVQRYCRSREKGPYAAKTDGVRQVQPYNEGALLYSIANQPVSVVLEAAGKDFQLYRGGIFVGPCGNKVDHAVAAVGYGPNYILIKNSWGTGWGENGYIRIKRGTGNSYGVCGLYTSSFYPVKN
# [4] = VSVG counterscreen qHTS to identify inhibitors of SARS-CoV-2 cell entry (AID 1645847; calls by dose curve; also: potency is read from the fitted curve at half-maximal effect; nearly all actives have a fitted effect of over 65% in size); conditions: VSV-G pseudotyped particle entry, luciferase; series mostly up to 57.2 µM
# Outline: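 Luminescence from a luciferase reporter, normalised to bald particle and VSV-G pseudotyped particle wells, is the read-out. Cells are HEK293 expressing human ACE2, exposed to compound 1 h before a 48 h particle infection at 37 °C.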
# [5] = molecular target: Catechol O-methyltransferase (Homo sapiens) (UniProt P21964); assay: Confirmatory Screen for Target Class Profiling of Small Molecule Inhibitors of Methyltransferases (AID 1745852); conditions: MTase-Glo luminescence, SAH detection, recombinant enzyme; measured here: COMT max response; stronger effect = lower value
# Chain of Catechol O-methyltransferase (Homo sapiens) (P21964 whole entry, looked up): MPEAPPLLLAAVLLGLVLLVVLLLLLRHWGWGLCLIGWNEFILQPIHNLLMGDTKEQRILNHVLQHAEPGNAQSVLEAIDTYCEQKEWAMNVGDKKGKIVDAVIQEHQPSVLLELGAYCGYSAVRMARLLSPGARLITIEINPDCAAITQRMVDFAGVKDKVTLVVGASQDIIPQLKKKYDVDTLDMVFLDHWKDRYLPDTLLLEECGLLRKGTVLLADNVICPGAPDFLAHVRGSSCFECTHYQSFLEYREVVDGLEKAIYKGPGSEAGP
# [6] = molecular target: Guanidinoacetate N-methyltransferase (Homo sapiens) (UniProt Q14353); assay: as above; conditions: MTase-Glo luminescence, SAH detection, recombinant enzyme; activity change, negative = inhibition: at 57.3 µM (top of the series)
# [7] = molecular target: Nicotinamide N-methyltransferase (Homo sapiens) (UniProt P40261); assay: as above; conditions: MTase-Glo luminescence, SAH detection, recombinant enzyme; measured here: NNMT max response; stronger effect = lower value
# Chain of Nicotinamide N-methyltransferase (Homo sapiens) (P40261 whole entry, looked up): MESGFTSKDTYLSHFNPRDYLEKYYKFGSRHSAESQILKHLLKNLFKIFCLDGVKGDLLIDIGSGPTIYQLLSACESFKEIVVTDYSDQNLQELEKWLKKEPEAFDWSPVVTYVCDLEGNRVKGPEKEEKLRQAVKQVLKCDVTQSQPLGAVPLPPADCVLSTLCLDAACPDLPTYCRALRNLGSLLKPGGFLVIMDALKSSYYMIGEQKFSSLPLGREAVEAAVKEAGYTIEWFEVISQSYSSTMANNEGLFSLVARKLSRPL
# [8] = molecular target: Phenylethanolamine N-methyltransferase (Homo sapiens) (UniProt P11086); assay: as above; conditions: MTase-Glo luminescence, SAH detection, recombinant enzyme; measured here: PNMT max response; stronger effect = lower value
# Chain of Phenylethanolamine N-methyltransferase (Homo sapiens) (P11086 whole entry, looked up): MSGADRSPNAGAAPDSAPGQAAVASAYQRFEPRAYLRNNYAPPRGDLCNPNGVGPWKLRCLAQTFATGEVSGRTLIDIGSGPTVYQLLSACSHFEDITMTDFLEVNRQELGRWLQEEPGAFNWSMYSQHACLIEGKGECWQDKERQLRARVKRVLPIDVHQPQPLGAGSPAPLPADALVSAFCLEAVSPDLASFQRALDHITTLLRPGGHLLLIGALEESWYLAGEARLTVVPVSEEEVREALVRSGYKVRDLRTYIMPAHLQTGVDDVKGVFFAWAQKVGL
smiles,measurement,setting,value
Nc1ccccc1NC(=O)c1ccc(CNc2nccc(-c3cccnc3)n2)cc1,Potency,[1],inactive
CCNC(=O)CC1N=C(c2ccc(Cl)cc2)c2cc(OC)ccc2-n2c(C)nnc21 (stereo not drawn),"activity change, negative = inhibition",[1],-16.5%
same,Potency,[2],9.34 µM (active) and inactive and 515 nM (active)
same,Potency,[3],5.9 µM (active) and inactive and 409 nM (active)
COc1ccc2c(c[n+](C)c3c4cc5c(cc4ccc23)OCO5)c1OC,"activity change, negative = inhibition",[1],-96.4%
same,Potency,Papain (Carica papaya),inactive
same,Potency,[2],inactive
same,Potency,[3],inactive
O=C(O)c1ccc(O)c2ncc(N3CCOCC3)cc12,Potency,[1],28.2 µM (active)
NC(=O)CN1CC(O)CC1=O (stereo not drawn),Potency,Papain (Carica papaya),inactive
Cc1ccc(C(N)=O)cc1Nc1nccc(-c2cn(C(C)C)c3cnccc23)n1,Potency,[1],8.91 µM (active)
same,Potency,[4],2.15 µM (active)
NC(CP(=O)(O)O)C(=O)O (stereo not drawn),Potency,Papain (Carica papaya),inactive
CN[C@@H]1C[C@@H](c2ccc(Cl)c(Cl)c2)c2ccccc21,Potency,Papain (Carica papaya),inactive
CS(=N)(=O)CC[C@H](N)C(=O)O (stereo partly drawn),Potency,Papain (Carica papaya),inactive
NC(CCP(=O)(O)O)C(=O)O (stereo not drawn),Potency,Papain (Carica papaya),inactive
O=C1C(I)=CC(=C(c2cc(I)c(O)c(I)c2)c2ccccc2C(=O)O)C=C1I,Potency,[2],inactive
same,Potency,[3],inactive
O=C1CCCN1CC#CCN1CCCC1,Potency,Papain (Carica papaya),inactive
CCCCCCCCc1ccc(O)cc1,Potency,[2],6.18 µM (active)
NCCc1c[nH]c2ccc(O)cc12,Potency,Papain (Carica papaya),inactive
CCCCc1ccc(C(=O)O)nc1,Potency,Papain (Carica papaya),inactive
Cc1nccc2c1[nH]c1ccccc12,Potency,Papain (Carica papaya),28.2 µM (active)
CCCN(CCC)[C@@H]1CCc2ccc(O)cc2C1,Potency,Papain (Carica papaya),inactive
same,activity,[5],3.68%
same,"activity change, negative = inhibition",[6],1.97%
same,activity,[7],-6.47%
same,activity,[8],6.74%
